From PubChem
Hits are enriched below; roughly 3.8% of the tested compounds scored in any of these assays.
esBAF inh: Bmi1 luciferase reporter increase in mESCs, primary screen, esBAF inhibitor project, mouse ES cells, Bmi1 luciferase knock-in, single point; 24 h; 100% = twice the neutral-well signal; reporter increase, % at 12.5 µM; 350,000 tested, 2% active; AID 602393, 2012; in the data active = activation above about 40%; inconclusive = no clear call, values can overlap the other calls;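 also: 0% = median of the plate's neutral control wells and 100% = double that signal; a rise in the Bmi1 reporter signal indicates esBAF inhibition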
HSF1 inhib: HSF1 inhibitors in luciferase reporter cells, primary screen, cell-based, NIH3T3, luminescence | NIH3T3-HGL HSE-luciferase, MG132-induced, luminescence 8 h; active compounds read low | activity change, negative = inhibition, % at 7.5 µM (by protocol) | 300,000 tested, 0.77% active;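 active = more than half of replicate wells show activity change below -50%, luminescence cut by over half; inconclusive = some wells, but at most half, below -50%; inactive = no replicate well below -50%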;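 also: luciferase reports HSF-1 transcriptional activity via heat shock element; 0% = median of DMSO wells and -100% = zero luminescence signal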
HSF-1 act: HSF-1 activators, primary screen, NIH3T3-HGL cells, MG132 stress, luminescence, single point; AID 504408, 2011; activation, % at 9 µM; 300,000 tested, 1.7% active; NIH3T3-HGL HSF-1 luciferase reporter, 8 h; 100% = twice DMSO control signal;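 active = mean replicate activation of at least 50% with a set share of replicates each reaching 50%; inconclusive = only one of those two conditions met; inactive = mean below 50% and too few replicates reaching it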;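 also: 0% = median of the neutral control wells and 100% = twice that signal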
MITF act: activators of MITF-driven TRPM1 promoter reporter, primary screen, cell-based, SK-MEL-5, luciferase, single point | AID 588334, 2011 | 300,000 tested, 0.75% active | activation, % at 12.5 µM | SK-MEL-5 TRPM1-promoter luciferase, 24 h; % of positive control, neutral wells = 0;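 active = mean activation of at least 80% with every replicate also reaching 80%; inconclusive = mean reaches 80% but some replicate falls short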;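 also: 0% = neutral control wells and 100% = parthenolide positive control wells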
Wnt act: Wnt/beta-catenin pathway activators, primary screen, cell-based, plate reader, single point; Wnt/beta-catenin reporter cell assay, activator; activation, % at 9.35 µM; 300,000 tested, 1.2% active; AID 743398, 2014; in the data active = activation above about 30%, passing the limit was not always enough; inconclusive = no clear call, values can overlap the other calls;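 also: 0% = neutral control wells and 100% = positive control wells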
* hit, by the source's call; ? = inconclusive; · = no result given.

SMILES	esBAF inh	HSF1 inhib	HSF-1 act	MITF act	Wnt act
COC(=O)c1ccc(NC(=S)Nc2ccccn2)cc1	58*	17	41	112*	·
CCOC(=O)C1CCCN(C(=O)COc2ccccc2O)C1 (configuration not stated)	0	2	43	·	·
COc1ccc(-c2cc3cc4c(cc3cn2)OCO4)cc1	-32	·	·	22	37*
O=C(Nc1ccc(-c2nc3ccccc3o2)cc1)c1cccnc1	50*	23	55*	32	42*
Cc1ccc(S(=O)(=O)N(C)C[C@H]2OCCCC[C@H](C)Oc3ccc(NC(=O)Nc4ccc5c(c4)OCO5)cc3C(=O)N([C@H](C)CO)C[C@H]2C)cc1	49*	·	·	·	·
COc1ccc(/C=C/c2nnc(NC(C)=O)s2)cc1	-13	30	57*	·	37*
CC(=O)Nc1ccc(C(=O)OCc2ccc(Cl)c(Cl)c2)cc1	·	22	57*	20	·
COc1cc(/C=C2\SC(=S)N(Nc3ncc(C(F)(F)F)cc3Cl)C2=O)ccc1O	12	66	72*	-9	0
CCC(=O)Nc1ccc2c(c1)C(=O)N(C)[C@@H]1CC[C@H](CC(=O)Nc3cccc(OC)c3)O[C@@H]1CO2	0	·	·	·	·
CSc1ccccc1OCc1cc(C(=O)N2CCSCC2)no1	69*	15	37	133*	26
CCCC(O)C#Cc1cnc2c(c1)C(=O)N([C@H](C)CO)C[C@H](C)[C@H](CN(C)C(=O)Nc1c(C)noc1C)O2 (some centres not stated)	4	·	·	·	·
Cc1csc(NS(=O)(=O)c2ccc(Cl)cc2)n1	1	2	6	·	0
O=C(C[C@@H]1C[C@H]2c3cc(NC(=O)Nc4ccccc4)ccc3O[C@H]2[C@@H](CO)O1)NC1CCCC1	-3	·	·	·	·
C[C@H]1CN([C@@H](C)CO)C(=O)Cc2cc(NS(C)(=O)=O)ccc2O[C@H]1CN(C)Cc1ccc(-c2ccccc2)cc1	-3	·	·	·	·
O=C(C[C@H]1CC[C@H]2[C@@H](COC[C@H](O)CN2Cc2cc(F)ccc2F)O1)NCc1ccccc1	0	·	·	·	·
Oc1cc(Nc2ccccc2)cc2cccnc12	10	·	·	-57	80*
Cc1ccc2c(c1)sc1nc(=O)n(-c3cccc(Cl)c3)c(=O)n12	69*	12	43	103*	·
Cc1n[nH]c(=O)nc1NCc1ccco1	-5	-11	2	-2	·
CO[C@H]1CN(C)C(=O)c2ccc(NC(=O)C3CCOCC3)cc2OC[C@H](C)N(C(C)=O)C[C@@H]1C	1	·	·	·	·
CC(C)N1CCc2c(sc(NC(=O)c3ccc([N+](=O)[O-])o3)c2C(N)=O)C1	-74	64	110*	-94	-18
COc1cc(/C=N/N2C(=O)c3ccccc3NC2(C)c2cccc([N+](=O)[O-])c2)cc(Br)c1O (configuration not stated)	12	44	56*	-8	·
Cc1cccc(NC2CCCCC2NS(=O)(=O)c2ccccc2)c1 (configuration not stated)	0	0	0	-3	-2
COc1cccc(C(=O)Nc2cc(C(=O)NCCc3ccccc3)ccc2Cl)c1	29	41	?	44	0
Oc1ccc(-c2cnc(-c3ccc(O)cc3)nc2)cc1	8	42	67*	43	-1
O=C(Cc1ccccc1)Nc1nc(-c2cccs2)cs1	65*	22	20	?	0
SMILES	esBAF inh	HSF1 inhib	HSF-1 act	MITF act	Wnt act
O=C(O)C[C@@H]1C=C[C@@H](NC(=O)c2ccccc2F)[C@@H](CO)O1	-6	·	·	·	·
O=C(NCCc1ccccc1)c1c(O)c2ccccc2[nH]c1=O	50*	2	-12	38	5
O=C(Nc1ccc(OC(F)F)c(Cl)c1)c1cccc(OC(F)F)c1	21	3	10	88*	·
CCCC#Cc1ccc2c(c1)O[C@H](CN(C)Cc1cncnc1)[C@@H](C)CN([C@@H](C)CO)S2(=O)=O	-1	·	·	·	·
Cc1cc(=O)[nH]c2c1c(=O)[nH]n2C1CC(C)N(C)CC1C (configuration not stated)	-10	-57*	-67	11	·
Cn1ccc2cc(NC(=O)Nc3cccnc3)ccc21	56*	0	1	71	13
O=C(Oc1oc(-c2ccco2)nc1C=Nc1ccccc1)c1ccoc1	32	-81*	-86	-20	-1
COC(=O)CN1C(=O)Nc2ccc(C)cc2C1c1ccccc1 (configuration not stated)	·	-70*	-73	8	-2
C[C@H](CO)N1C[C@H](C)[C@@H](CN(C)S(=O)(=O)c2cccs2)Oc2ncc(C#CCC3CCCC3)cc2C1=O	-1	·	·	·	·
Cc1nn(-c2ccccc2)c(C)c1/C=N/NC(=O)CSc1nnc(-c2ccccc2)n1-c1ccc(Cl)cc1	·	6	16	16	1
CC1CCc2sc(C(=O)N3CCC(C(N)=O)CC3)cc2C1 (configuration not stated)	34	·	·	·	36*
O=C(Nc1nc(COc2ccccc2)cs1)C12CC3CC(CC(C3)C1)C2	26	9	12	42	11
CC(C)NC(=O)Nc1ccc2c(c1)CC(=O)N([C@H](C)CO)C[C@@H](C)[C@H](CN(C)S(=O)(=O)c1cn(C)cn1)O2	-4	·	·	·	·
C/C(=N\Nc1nccnc1Cl)c1ccc(F)cc1	·	2	-2	58	9
Cc1cc(C(=O)CN2C(=O)C(=O)N(Cc3ccccc3)C2=O)c(C)n1-c1ccc2c(c1)OCCO2	·	-70*	-68	5	-1
CN1CCN(C(=O)C[C@@H]2CC[C@@H]3[C@H](COC[C@H](O)CN3C(=O)Nc3cc(Cl)cc(Cl)c3)O2)CC1	-4	·	·	·	·
CCOc1ccccc1C(=O)N[C@H](C(=O)Nc1nc2c(s1)CCCC2)C(C)C	·	-3	22	-13	-1
C[C@@H]1CN([C@@H](C)CO)C(=O)c2cccc(NC(=O)Nc3ccc(F)cc3)c2O[C@H]1CN(C)S(=O)(=O)c1cccs1	0	·	·	·	·
O=C(Nc1cc(Br)ccc1O)c1cc(-c2ccccc2)on1	26	9	44	43	13
Cc1ccnc(NC(=O)c2cc3cc(F)ccc3s2)c1	17	32	72*	52	38*
N/C(=N\OC(=O)Cc1cccc2ccccc12)c1ccccn1	·	23	15	79	42*
Cc1cc2ncc(-c3ccccc3)nc2cc1C	-12	8	40	37	45*
COCC(=O)N1C[C@H](C)[C@H](OC)CN(C)C(=O)c2cc(NC(=O)C3CCC3)ccc2OC[C@@H]1C	-5	·	·	·	·
CCNC(=O)C[C@H]1C=C[C@@H](NC(=O)C2CCC2)[C@H](CO)O1	0	·	·	·	·
O=C(N/N=C\c1ccccn1)c1ccccc1O	·	1	20	10	36*
O=C(N/N=C/C(Cl)=C\c1ccccc1)c1cccs1	·	22	50	·	39*
CN1CCN(/N=C/c2nc(-c3ccc(Cl)cc3)n3ccccc23)CC1	·	-11	-3	15	?
C[C@H](CO)N1C[C@H](C)[C@H](CN(C)CC2CCOCC2)Oc2cc(Br)ccc2S1(=O)=O	-4	·	·	·	·
